Source: PubChem BioAssay
In the library only some 1.1% were active in any assay of this set; here they are far more common.
SRC1 inh: human NCOA1 inhibition | HEK293 GAL4-SRC1 luciferase reporter, luminescence | inhibition, % at 3.6 µM | 0.12% of 360,000 active | Q15788;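 active means inhibition above the campaign mean plus 3 SD, with each screening campaign given its own cutoff, cut at about 60% in these data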;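 further: 0% = DMSO treated cells and 100% = gossypol at 36 µM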
NR5A2 inv ag: inverse agonists of human LRH-1 (NR5A2). HEK293T StAR-luciferase reporter, LRH-1 transfected, 24 h. O00482. inhibition, % at 3.6 µM. 0.13% of 360,000 active;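 active means inhibition above the mean inhibition of all tested compounds plus 3 SD, cut at about 73% in these data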;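 further: 0% = DMSO wells and 100% = reporter-only cells lacking LRH-1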
Target sequence (O00482 whole entry, looked up): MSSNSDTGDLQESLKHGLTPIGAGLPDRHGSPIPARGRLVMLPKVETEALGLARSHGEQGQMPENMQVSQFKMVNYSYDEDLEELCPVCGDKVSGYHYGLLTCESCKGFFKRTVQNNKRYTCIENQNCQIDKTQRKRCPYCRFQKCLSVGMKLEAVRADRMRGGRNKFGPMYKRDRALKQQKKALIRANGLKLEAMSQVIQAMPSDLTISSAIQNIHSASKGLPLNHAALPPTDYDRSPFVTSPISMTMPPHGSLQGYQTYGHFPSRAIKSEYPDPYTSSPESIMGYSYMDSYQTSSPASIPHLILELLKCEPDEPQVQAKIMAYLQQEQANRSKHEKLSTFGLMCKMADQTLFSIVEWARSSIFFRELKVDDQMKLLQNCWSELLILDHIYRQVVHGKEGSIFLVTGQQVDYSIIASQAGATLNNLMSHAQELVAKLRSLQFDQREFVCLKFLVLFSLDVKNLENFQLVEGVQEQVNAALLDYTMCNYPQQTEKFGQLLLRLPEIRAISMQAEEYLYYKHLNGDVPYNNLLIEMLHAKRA
NR2F2 inh: NR2F2 (human) inhibition, primary screen; HEK293T NGFI-A luciferase reporter, luminescence; 0.7% of 370,000 active; inhibition, % at 8.6 µM; P24468;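 active means inhibition above a per-plate cutoff, mean inhibition of test wells between control levels plus 3 SD, cut at about 38% in these data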;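 further: cells cotransfected with COUP-TFII expression vector driving the NGFI-A reporter; 0% = median of COUP-TF2 test wells and 100% = reporter-only cells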
GalR3 antag: antagonists of human GalR3 | O60755 | HEK293 GalR3-CNG cAMP membrane potential fluorescence; galR3 body fused to GalR1 C-terminus | inhibition, % at 3 µM | 0.44% of 360,000 active | AID 651719;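 active means inhibition above the screen-wide average plus 3 SD, cut at about 13% in these data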;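 further: forskolin and galanin both at EC90 stimulate the cells; cAMP rise reported by CNG channel membrane potential dye signal; 0% = forskolin plus galanin with DMSO and 100% = forskolin alone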
NCOA2 inhibitor: inhibits human steroid receptor coactivator 2. 0.17% of 370,000 active. inhibition, % at 9 µM. HEK293 GAL4-SRC2 luciferase reporter, luminescence. Q15596;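 active means inhibition above the mean inhibition of all tested compounds plus 3 SD, set per campaign, cut at about 52% in these data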;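 further: 0% = DMSO treated cells and 100% = cells given Gossypol at 36 µM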
NCOA3 inh: inhibitors of human steroid receptor coactivator 3 (SRC3); HEK293 GAL4-SRC3 luciferase reporter, luminescence; inhibition, % at 3.6 µM; 0.17% of 360,000 active; AID 588352;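 active means inhibition above a per-campaign cutoff, the mean of all compounds plus 3 SD, cut at about 60% in these data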;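 further: 0% = DMSO-treated cells and 100% = gossypol-treated cells at 36 µM; higher means less SRC3-driven luciferase light from the GAL4 reporter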
GalR3 antag conf: confirmation of human galanin receptor 3 antagonists; inhibition, % at 3 µM; HEK293 GalR3 CNG cAMP biosensor, membrane potential fluorescence; galR3 fused to GalR1 carboxy tail; challenged with forskolin and galanin at EC90; AID 652245; shares compounds with GalR3 antag; 59% of 1,600 active;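 active means inhibition above the primary screen's cutoff, the mean inhibition of all screened compounds plus 3 SD, cut at about 13% in these data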;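 further: 0% = forskolin plus galanin and 100% = forskolin alone with DMSO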
HEK-CNG parental: counter-screen for GalR3 antagonists: nonspecific agonists in parental HEK-CNG cells; AID 652268; activation, % at 3 µM; shares compounds with GalR3 antag; HEK293-CNG parental cells, cAMP membrane potential fluorescence; normalised: DMSO wells 0%, forskolin wells 100%; 10% of 1,600 active; in the data active means activation above about 1.3%
VP16 Luc counter: counter-screen for COUP-TFII antagonists: inhibitors of VP16; shares compounds with NR2F2 inh; HEK293 Gal4-VP16 luciferase reporter, luminescence; inhibition, % at 8.5 µM; 25% of 2,500 active; AID 687007; in the data active means inhibition above about 13%
NR2F2 inh conf: COUP-TFII (NR2F2) inhibition, confirmation assay; shares compounds with NR2F2 inh; AID 687008; 45% of 2,500 active; inhibition, % at 8.5 µM; HEK293 NGFI-A luciferase reporter, luminescence;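 active means mean inhibition over three repeats above a set limit taken from the earlier primary screen, cut at about 38% in these data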;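 further: 100% = cells given the luciferase reporter alone without the COUP-TF2 vector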
* marks the source's active call; other numbers are inactive results; / = no result shown.

SMILES	SRC1 inh	NR5A2 inv ag	NR2F2 inh	GalR3 antag	NCOA2 inhibitor	NCOA3 inh	GalR3 antag conf	HEK-CNG parental	VP16 Luc counter	NR2F2 inh conf
COC(=O)C1=C(c2ccc(OC)c(OC)c2)C[C@@H]2CC[C@H]1N2C(=O)NC1CC1	-5	-19	-19	15*	-10	9	1	0	/	/
Clc1cccc(CNCCc2ccc3c(c2)OCO3)c1	-21	-26	-3	-11	-33	-8	/	/	/	/
Cn1c(O)c(C=NCCCCCCCCCCC(=O)O)c(=O)n(C)c1=O	7	-5	-5	17*	16	5	13*	0	/	/
COc1cc2c(cc1OC)C1C(=O)c3ccc4c(c3OC1CO2)CC(C(C)C)O4 (stereo not drawn)	31	45	73*	96*	24	20	108*	0	-1	69*
CC(C)(C)C(=O)O[C@H]1CC[C@@]2(C)C(=CC(=O)C3C2CC[C@]2(C)C(=O)[C@H](O)CC32)C1 (stereo partly drawn)	-14	-13	10	-5	16	-2	/	/	/	/
CCOC(=O)[C@]12Cc3cc(OC)ccc3[C@H]1N(Cc1ccccc1)C(=O)c1cc(F)c(F)cc12	2	2	4	-9	3	-5	/	/	/	/
CC(C)NP(=O)(NC(C)C)OP(=O)(NC(C)C)NC(C)C	5	0	10	/	7	1	/	/	/	/
COc1cc2c(cc1OC)[C@H]1C(=O)c3ccc4c(c3O[C@H]1CO2)C[C@@H](C(C)(C)O)O4	3	10	6	-9	11	-5	/	/	/	/
CCOC(=O)c1nc2ccccc2c(=O)n1-c1cccc(C)c1	4	-3	5	-3	6	-6	/	/	/	/
Cc1cccc(C(O)(C(=O)O)c2ccccc2)c1 (stereo not drawn)	-24	6	12	-5	-30	-10	/	/	/	/
O=C(N/N=C/c1c(O)n(CCc2ccccc2)c(=O)[nH]c1=O)c1ccccc1O	-3	-6	0	77*	6	-11	53*	0	/	/
CC[n+]1c(/C=C/C=C/c2ccc(N(C)C)cc2)sc2ccccc21	34	59	79*	19*	-21	62*	74*	3.5*	23*	82*
c1ccc2c(c1)CNCc1cnnn1-2	12	-11	9	-6	-19	-16	/	/	/	/
COc1cc(C(=O)N/N=C/C23CC[C@@H](O)CC2(O)CC[C@@H]2[C@@H]3CCC3(C)C(C4=CC(=O)OC4)CCC23O)ccc1O (stereo partly drawn)	-13	-15	3	4	-4	-1	/	/	/	/
C=C(C)CSc1nnc([C@@H](N)Cc2c[nH]c3ccccc23)o1	-12	11	-5	-4	16	11	/	/	/	/
CC[C@H](C)[C@@H]1OC(=O)[C@H](C(C)C)N(C)C(=O)[C@H](C(C)C)NC(=O)[C@@H](C)[C@@H](CCCC#CBr)OC(=O)[C@H](C(C)C)N(C)C(=O)C2CCCN2C1=O (stereo partly drawn)	/	/	25	/	/	/	/	/	/	/
CCOC(=O)[C@]12Cc3cc(C)ccc3[C@H]1N(C1CCCCC1)C(=O)c1cc(OC)ccc12	/	94*	52*	38*	19	/	47*	3.3*	25*	36
CCOC(=O)C(O)(c1ccc(NC(=S)NC(=O)c2ccc(Cl)cc2Cl)c(C)c1)C(F)(F)F (stereo not drawn)	23	5	38*	45*	22	24	50*	-1	-4	19
COC(=O)C1=C(c2ccc(OC)c(OC)c2)C[C@@H]2CC[C@H]1N2C(=O)NC1CCCCC1	9	-16	3	-6	-19	9	/	/	/	/
c1ccc(C2CN3CCC2CC3)cc1 (stereo not drawn)	2	4	25	-3	-12	12	/	/	/	/
CC(=O)c1cn(CC(=O)NCCc2c[nH]c3ccccc23)c2ccccc12	15	16	25	18*	19	11	58*	0	/	/
CN(C)c1ccc(C(=O)N/N=C/C23CC[C@@H](O)CC2(O)CC[C@@H]2[C@@H]3CCC3(C)C(C4=CC(=O)OC4)CCC23O)cc1 (stereo partly drawn)	35	37	36	42*	-49	39	38*	1.4*	/	/
CN(C)c1ccc(/C=C/C=C/c2sc3ccccc3[n+]2C)cc1	32	47	28	6	9	39	/	/	/	/
CCOc1cccc(CNCCc2c(C)[nH]c3ccc(OC(F)(F)F)cc23)c1O	22	28	51*	72*	26	23	96*	0	-3	41*
CCC(=NCCc1c[nH]c2ccccc12)c1c(O)n(C)c(=O)n(C)c1=O	14	18	47*	76*	12	10	37*	6.7*	-1	20
SMILES	SRC1 inh	NR5A2 inv ag	NR2F2 inh	GalR3 antag	NCOA2 inhibitor	NCOA3 inh	GalR3 antag conf	HEK-CNG parental	VP16 Luc counter	NR2F2 inh conf
O=C1NC(=O)N(c2ccc3c(c2)OCO3)C(=O)/C1=C\c1ccsc1	7	8	-9	5	11	10	/	/	/	/
CC(=O)c1cn(Cc2ccccc2C#N)c2ccccc12	6	45	47*	90*	27	28	103*	1	2	53*
CCCn1c(C(=O)c2ccccc2)nc2ccccc21	-4	-16	2	-2	-22	-14	/	/	/	/
COc1cc2c(cc1OC)[C@@H]1C(=O)c3ccc4c(c3O[C@@H]1CO2)C[C@H](C(C)C)O4	10	45	67*	98*	24	20	116*	0	3	63*
CC1CN(CCc2ccccc2)CC(C)O1 (stereo not drawn)	15	2	-11	0	-10	-1	/	/	/	/
COC(=O)C1=C(c2cccc(C#N)c2)C[C@@H]2CC[C@H]1N2C(=O)NC1CC1	13	5	-9	15*	-28	1	13*	0	/	/
NC(=S)c1cn(C2OC(CO)C(O)C2O)c2ncnc(N)c12 (stereo not drawn)	89*	94*	68*	51*	71*	88*	83*	0	53*	68*
Oc1ccc(C2=CCNCC2)cc1O	-3	0	-29	73*	-26	-41	87*	0	/	/
O=C(Cc1cc(=O)oc2cc(O)ccc12)NN=Cc1ccc(N(CCCl)CCCl)cc1	-8	12	-11	16*	8	-18	31*	-1	/	/
